TIM10 inh: TIM10 yeast growth inhibition; 330,000 compounds, 1.4% hits; S. cerevisiae TIM10 strain growth, BacTiter-Glo luminescence, 24 h; inhibition, % at 10 µM;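 active = inhibition of 40% or more at the single tested concentration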;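 note: wild-type TIM10 isogenic control strain grown at permissive 25 °C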
tim10-1 inh: tim10-1 yeast growth inhibition; S. cerevisiae tim10-1 ts strain growth, BacTiter-Glo, 24 h; inhibition, % at 20 µM; 330,000 compounds, 2.2% hits; AID 463190;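 active = inhibition of at least 40%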;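 note: mutant grown at 25 °C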
tim23-1 inh: tim23-1 yeast growth inhibition. S. cerevisiae tim23-1 growth, BacTiter-Glo luminescence, 24 h. inhibition, % at 20 µM. 330,000 compounds, 1.3% hits. AID 463212;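 active = growth inhibition of the mutant yeast at or above 50%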;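 note: temperature-sensitive mutant grown at 25 °C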
NLRP3 yeast inh: blocks the NALP3 inflammasome reconstituted in yeast; Yeast reconstituted NLRP3/ASC/caspase-1, beta-gal luminescence, 24 h; inhibition, % at 10 µM; 330,000 compounds, 0.39% hits; AID 2825;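 active = inhibition of 50% or more; inactive = inhibition below 50%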
PfHsp90 yeast 2: reduces growth (ATP signal) of yeast expressing P. falciparum Hsp90; S. cerevisiae expressing PfHsp90, BacTiter-Glo ATP, 48 h; yeast lacking PDR1 and PDR3 efflux regulators; AID 504621; inhibition, % at 9.4 µM; 310,000 compounds, 0.32% hits;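 active = every replicate shows inhibition above about 80%, whatever the replicate mean, limit read from the data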
SKKanGAS inh: SKKanGAS growth inhibition; S. pyogenes SKKanGAS, kanamycin growth, BacTiter-Glo, 6 h; inhibition, % at 7.5 µM; 300,000 compounds, 1.3% hits;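 active = mean replicate score, as percent of positive control median, at least 50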;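 note: strain carries kanamycin resistance gene driven by streptokinase promoter and grows in 40 µg/ml kanamycin; loss of luminescence reflects streptokinase promoter inhibition or plain growth inhibition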
tim10-1 conf: tim10-1 yeast growth inhibition, confirmed | inhibition, % at 20 µM | 7,400 compounds, 56% hits | AID 463213 | shares compounds with tim10-1 inh | S. cerevisiae tim10-1 ts strain growth, BacTiter-Glo, 24 h;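 active = inhibition of yeast growth at or above a set limit in either of two repeat tests at 20 µM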;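 note: tim10-1 mutant grown at permissive 25 °C to find synthetic lethal compounds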
Large screens that a line does not name were inactive (follow-up assays come after a bar, where shown). Most compounds without a hit are left out; they make up all but 4.5% or so of the library.

COC(=O)C1=C(C)NC(=O)/C1=C\c1ccc2c(c1)OCO2	tim10-1 inh 42.4 | tim10-1 conf inactive
O=C(N/N=C/c1ccncc1)NC12CC3CC(CC(C3)C1)C2	none
O=C(CCC(=O)N1CCN(c2ccc(Cl)c(Cl)c2)CC1)c1ccccc1	tim10-1 inh 42.1 | tim10-1 conf inactive
C[C@@H]1CN([C@@H](C)CO)C(=O)c2cccc(NC(=O)C3CCCCC3)c2O[C@@H]1CN(C)C(=O)NC1CCCCC1	none (no result: SKKanGAS inh)
Cc1cccc(-c2noc(CCC(=O)NCCc3ccccc3)n2)c1	none
CC(Oc1cccc2ccccc12)C(=O)N/N=C/c1cccnc1 (centres undefined)	tim10-1 inh 44 | tim10-1 conf inactive
Cc1nnc(NS(=O)(=O)c2ccc(N=Nc3ccc(N)nc3N)cc2)s1	none (no result: TIM10 inh, tim10-1 inh, tim23-1 inh, NLRP3 yeast inh, SKKanGAS inh)
O=C(/C=C/c1ccco1)N1CCN(c2ccccc2)CC1	none
Cc1ccc(NC(=S)NCc2ccccc2)c(C)c1	none
CN(C)CCNC(=O)c1ccc2c(=O)n(Cc3ccc(Cl)cc3)c(=S)[nH]c2c1	tim10-1 inh 45.1 | tim10-1 conf inactive
COc1ccc(OC)c(N(C(=O)c2ccco2)C(C(=O)NC2CCCC2)c2cc(OC)c(OC)c(OC)c2)c1 (centres undefined)	none
Cc1cccc(C)c1NC(=S)NCCSc1ccc(Cl)cc1	tim10-1 inh 42 | tim10-1 conf inactive
N/C(=N\OC(=O)c1cccc(Cl)c1)c1ccccn1	tim10-1 inh 45 | tim10-1 conf 33
O=[N+]([O-])c1ccccc1SN(Cc1ccccc1)c1ccccn1	tim10-1 inh 42 | tim10-1 conf inactive
Cc1cc(F)ccc1S(=O)(=O)N1CCCOC1CNC(=O)C(=O)NCc1ccccn1 (centres undefined)	none
COc1ccc(C(CNC(=O)c2cc(C)oc2C)N2CCOCC2)cc1 (centres undefined)	tim10-1 inh 45.1 | tim10-1 conf inactive
Cc1sc2ncnc(Sc3ccccc3C(=O)Nc3ccccc3Cl)c2c1C	tim10-1 inh 43 | tim10-1 conf inactive
CC1CCc2nc(NC(=O)C3COc4ccccc4O3)sc2C1 (centres undefined)	tim10-1 inh 49 | tim10-1 conf inactive
Cc1ccc(Nc2nc3ccccc3c(=O)s2)cc1C	none
O=C(Nc1ccc(NC(=O)C2CC2)nc1)c1cccs1	none
Cc1cc(-c2nnc(SCC(=O)Nc3c(C)cccc3C)n2N)n[nH]1	none
C=CCN1CC2(c3ccccc3)CN(CC=C)CC(c3ccccc3)(C1)C2=O	none
O=C(NC1CCCCC1)c1ccc([N+](=O)[O-])o1	tim10-1 inh 51 | tim10-1 conf 36
COC(=O)c1ccccc1NC(=O)Cn1cnc([N+](=O)[O-])c1	none
Cc1ccc(NC(=O)C(C)N2C(=O)C3C4CC(C(Br)C4Br)C3C2=O)cc1 (centres undefined)	tim10-1 inh 48 (no result: PfHsp90 yeast 2) | tim10-1 conf 32
CN(C(=O)CCN1C(=O)S/C(=C\c2ccccc2)C1=O)C1CCS(=O)(=O)C1 (centres undefined)	none
Cc1cc(N)n2ncc(-c3ccc(F)cc3)c2n1	tim10-1 inh 50 | tim10-1 conf 39
CN(CC(=O)Nc1ccccc1Cl)C(=O)COC(=O)c1cccs1	none (no result: SKKanGAS inh)
O=C(O)CSc1nc2sc3c(c2c(=O)n1-c1ccccc1)CCC3	none
Cc1nc(CN2CCN(C(=O)NC3(c4ccccc4)CC3)CC2)cs1	none
Cc1ncc([N+](=O)[O-])n1CC(=O)Nc1ccc(Br)cc1	none
CCc1sc(C(C2C(=O)CC(C)(C)CC2=O)C2C(=O)CC(C)(C)CC2=O)cc1[N+](=O)[O-]	none
COc1ccc(-n2c(=S)[nH]c3ccccc32)cc1	tim10-1 inh 42 | tim10-1 conf inactive
Cc1cc(NS(=O)(=O)c2ccc(NC(=O)Cc3ccc([N+](=O)[O-])cc3)cc2)nc(C)n1	none (no result: PfHsp90 yeast 2, SKKanGAS inh)
CCSc1cc(C)nc2c(-c3ccccc3)c(C)nn12	tim10-1 inh 40 | tim10-1 conf inactive
Cc1ccc(/C=N/NC(=O)CSCc2ccc(Cl)cc2)cc1	tim10-1 inh 40 | tim10-1 conf inactive
O=C(NCC(c1cccs1)N1CCOCC1)c1cc([N+](=O)[O-])cc([N+](=O)[O-])c1 (centres undefined)	tim10-1 inh 41.9 | tim10-1 conf inactive
C1CCN2CC3CC(CN4CCCC[C@@H]34)[C@H]2C1	none (no result: TIM10 inh, tim10-1 inh, tim23-1 inh, NLRP3 yeast inh, SKKanGAS inh)
COc1ccc(CCn2c(-c3ccccc3)nc3c(c(=O)c4ccccc4n3C)c2=O)cc1	none (no result: PfHsp90 yeast 2)
CC(C)CC1Nc2ncnc(N3CCCCC3)c2N(Cc2ccc(Br)cc2)C1=O (centres undefined)	tim10-1 inh 41 | tim10-1 conf 32
Cc1ccc(C2CC(C(F)(F)F)n3ncc(C(N)=O)c3N2)cc1 (centres undefined)	none
COc1ccc(OC)c(/C=N/N(C)c2ccccc2)c1	none
COC(=O)CN1C(=O)S/C(=C/c2ccc(N3CCCCC3)o2)C1=O	tim10-1 inh 54 | tim10-1 conf 51
CCN(CC)C(=O)[C@H]1CC(CC(=O)NC(C)(C)C)C(=O)N2CCc3c([nH]c4ccc(OC)cc34)[C@]12C (some centres undefined)	none (no result: NLRP3 yeast inh, SKKanGAS inh)
c1cncc(CNc2ncnc3ccc(-c4ccc5c(c4)OCCO5)cc23)c1	none (no result: SKKanGAS inh)
O=C(Nc1ccc(C(=O)N2CCN(c3ccc(F)cc3)CC2)cc1)C1=CSCCO1	tim10-1 inh 47 | tim10-1 conf 36
CN(C1CCCCC1)S(=O)(=O)c1ccc(NC(=O)c2ccc(Br)o2)cc1	tim10-1 inh 52 | tim10-1 conf 42
Cc1ccnc(SCCn2c(N3CCC(C)CC3)nc3c2c(=O)n(C)c(=O)n3C)n1	tim10-1 inh 45 | tim10-1 conf inactive
O=C(COc1ccccc1)Nc1nc(-c2cccnc2)cs1	none (no result: SKKanGAS inh)
COc1ccc(-c2cc(C3CC3)nc3sc(C#N)c(N)c23)cc1	tim10-1 inh 44.3 | tim10-1 conf 56.7
COC(C/C=C/C(=O)COCc1ccccc1)OC	tim10-1 inh 46 | tim10-1 conf 41
CC1CCCCN1C(=O)c1cc(-c2ccc(Cl)c(Cl)c2)on1 (centres undefined)	none
COc1cc2nc(N3CCN(c4cc(C)ccc4C)CC3)nc(N)c2cc1OC	tim10-1 inh 45 | tim10-1 conf inactive
COc1ccc(NC(=O)C2CC(=O)N(CCc3ccc(Cl)cc3)C2)cc1 (centres undefined)	none
COc1ccc(NS(=O)(=O)c2cc(-c3cnc(C4CC4)o3)ccc2C)cc1	tim10-1 inh 44 | tim10-1 conf inactive
Cc1ccc(CNC(=O)COc2cc(O)c3c(c2)OC(C)(C)CC3=O)cc1	tim10-1 inh 44 | tim10-1 conf inactive
Cc1cc(C(=O)Nc2nnc(C3CCCCC3)s2)no1	none
COc1ccc2nc(N/C(N)=N/C(=S)Nc3ccccc3)nc(C)c2c1	tim10-1 inh 50 | tim10-1 conf inactive
O=C(CCN1CCC(c2ccc(Cl)s2)=N1)c1ccc(Cl)s1	none (no result: PfHsp90 yeast 2)
COc1ccc(CCNc2oc(-c3ccccc3OC)nc2C#N)cc1OC	none
CN1c2ccsc2/C(=N/NC(=O)c2c(F)cccc2F)CS1(=O)=O	none
Oc1ccc(-c2nccc(-c3ccc(Cl)cc3Cl)n2)cc1	tim10-1 inh 42 | tim10-1 conf 34
